Data: PubChem BioAssay AID1159580 (chemical genetic matrix, 2015)
Screen size: about 5,500 compounds; about 2,000 (36%) were called active. Not shown: some 18% with an inconclusive outcome. Cut-off read from the data, not from the text of the source: active = normalized growth mostly below about 0.91 (no sharp cut-off); inconclusive = no clear call, values can overlap the other calls; inactive = mostly above about 0.92. The list shows a part of the results.

Experiment: chemical genetic growth profiling, strain panel (AID 1159580);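 note: tested at 20 µM; growth read once vehicle control cultures reached saturation at 30 °C; 1 = growth at the plate median or of vehicle wells; lower values mean less growth of the strain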
Conditions: S. cerevisiae deletion strains, growth OD
[1] = locus YAL040C, strain CLN3, stronger effect = lower value
[2] = locus YCL061C, strain MRC1 (second series), stronger effect = lower value
[3] = locus YDR363W, strain ESC2, stronger effect = lower value
[4] = locus YER002W, strain NOP16, stronger effect = lower value
[5] = locus YGR078C, strain PAC10, stronger effect = lower value
[6] = locus YJR075W, strain HOC1, stronger effect = lower value
[7] = locus YMR307W, strain GAS1, stronger effect = lower value
[8] = locus YNL175C, strain NOP13, stronger effect = lower value
[9] = locus YNL197C, strain WHI3, stronger effect = lower value
[10] = locus YNL224C, strain SQS1, stronger effect = lower value
[11] = locus YOR083W, strain WHI5 (second series), stronger effect = lower value
[12] = locus YPL055C, strain LGE1, stronger effect = lower value
[13] = locus YPL241C, strain CIN2, stronger effect = lower value
[14] = locus YAL013W, strain DEP1, stronger effect = lower value

Measured: normalized growth

CC(C)(C)c1onc(OCP(=O)(O)O)c1CC(N)C(=O)O (stereo not drawn)
inactive: [1] 1 | [2] 0.997 | [3] 1.02 | [4] 0.996 | [5] 1.01 | [6] 1 | [7] 1.03 | locus YNL128W, strain TEP1, stronger effect = lower value 1.03 | [8] 0.999 | [9] 1.01 | [10] 1.01 | [11] 1.06 | [12] 1 | [13] 0.999

O=C(O)C1=CCCN(CCON=C(c2ccccc2)c2ccccc2)C1
inactive: [14] 1 | [1] 1.04 | [2] 1 | locus YDR150W, strain NUM1, stronger effect = lower value 1 | [3] 0.976 | [4] 0.97 | [5] 0.993 | [6] 1 | locus YMR263W, strain SAP30, stronger effect = lower value 1 | [8] 0.987 | [9] 0.981 | [10] 0.993 | [11] 0.987 | [12] 1 | [13] 1

COc1ccc(CCNC[C@@H](O)c2ccc(O)cc2)cc1OC
inactive: [14] 1.01 | [1] 0.995 | [2] 0.993 | [3] 1.02 | [4] 1.01 | [7] 0.944 | locus YNL153C, strain GIM3, stronger effect = lower value 0.999 | [8] 0.992 | [9] 0.981 | [10] 0.989 | [11] 0.986

CNCC(O)c1cccc(O)c1 (stereo not drawn)
inactive: [14] 0.992 | [1] 0.974 | [2] 0.988 | [3] 0.99 | [4] 1.01 | locus YGR229C, strain SMI1, stronger effect = lower value 1.01 | [7] 0.968 | [8] 1.01 | [9] 0.998 | [10] 1 | locus YNL322C, strain KRE1, stronger effect = lower value 0.976 | [11] 1.02 | [12] 0.984
